From PubChem BioAssay
ERK EGF block: inhibitors of EGF-stimulated ERK signaling pathway. actives 0.41% (n = 130,000). AID 1454. Potency, µM (doses to about 11.5 µM), for the others: top-dose activity change, negative = inhibition, hits mostly inhibitors. HEK293-V1b, EGF-stimulated phospho-ERK AlphaScreen; active means well fitted inhibition curve with a large enough effect;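 further: plate controls were stimulated vehicle wells for no effect and unstimulated vehicle basal for full effect; nearly all actives have a fitted effect of over 55% in size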
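Phospho-ERK1/2 measured by AlphaScreen (SureFire) after 5 min 25 nM EGF stimulation of V1b-expressing HEK293 cells preincubated 30 min at 37C with titrated compounds; data scaled to DMSO and EGF controls, Hill-fitted AC50.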
Starred values were filed as active, the others as inactive; ! = not active in a repeat; [ ] = another dose, or the depositor's remark. Many of the other results were omitted from the sample, so hits are more common in it than they were. Potency means the concentration at half of the fitted maximal effect.

SMILES	ERK EGF block
CC1=NN(c2ccccc2)C(=O)/C1=C\c1cc(C)n(-c2cccnc2)c1C	-2.4%[57.5 µM]
C=C1CC2C3CC[C@@]4(OCOC45COCO5)[C@@]3(C)C(O)CC2[C@@]2(C)CCC(=O)C=C12 (some centres undefined)	-0.1%
COc1ccc(-n2nc([N+](=O)[O-])c(=NCCC3=CCCCC3)n2O)cc1	28.2µM*
Cc1ccc(S(=O)(=O)N/N=C/c2cccn2-c2ccc(Cl)cc2)cc1	2.0%[57.5 µM]
Cc1[nH]c(N=Nc2ccccc2)nc1N=Nc1ccccc1	22.4µM*
Cc1ccc(N/C(N)=N/c2nc(C)cc(C)n2)cc1	2.6%
O=C(NC(=S)N1CCCc2ccccc21)c1ccco1	3.4%
Cc1cc(C(=O)CSc2nnc(N)s2)c(C)n1Cc1ccco1	1.6%
O=C/C(=C\Nc1ccccn1)c1nc2cc(Cl)ccc2o1	-1.5%
COc1ccc(-c2cc3nc4ccccc4n3c(N)c2C#N)cc1	6.2%[57.5 µM]
COc1ccc(/C=C/C(=O)OCc2cccc([N+](=O)[O-])c2)cc1	-10.4%
CN(C)c1ccc(/C=N/NC(=O)c2ccccn2)cc1	-9.0%[57.5 µM]
O=C1C(Nc2ccccc2)=C/C(=N/S(=O)(=O)c2cccs2)c2ccccc21	14.1µM*
Nc1c(C(=O)NCc2cccs2)nnn1CC(=O)Nc1cccc(Cl)c1	-0.3%
Cc1ccc(C)n1-c1ccccc1N1CCCCC1	-1.5%
OCCC1CN(Cc2cccc3nonc23)CCN1Cc1ccsc1 (centres undefined)	14.8%[57.5 µM]
CCCOc1ccc(/C=N/Nc2ccccc2[N+](=O)[O-])c(OCCC)c1	11.2µM*
COc1cccc(NCc2cc(=O)oc3cc(-c4ccccc4)c(O)cc23)c1	28.2µM*
COc1ccc(-c2nc(-c3cccc([N+](=O)[O-])c3O)cc(=O)o2)cc1OC	1.6%
CCN(CC)S(=O)(=O)c1ccc(N2CCCC2)c(NC(=O)c2ccc(OC)cc2OC)c1	-6.9%
O=C(N/N=C/c1cc(Br)c(O)c(Br)c1)c1cccc(C(F)(F)F)c1	10.1%
Cn1c(Cc2ccccc2)nnc1SCC(=O)Nc1cccc(S(=O)(=O)NC2=NCCCCC2)c1	4.6%
O=C(OC(c1ccccc1)c1nccc2ccccc12)c1cc([N+](=O)[O-])cc([N+](=O)[O-])c1 (centres undefined)	15.8µM*
CSCCC(NS(=O)(=O)c1ccc2ccccc2c1)C(=O)OCC(=O)c1ccc(C(C)C)cc1 (centres undefined)	8.9%
COc1ccc(C(=O)C2CCCN(S(=O)(=O)c3cccnc3)C2)c(C)c1 (centres undefined)	10.9%
SMILES	ERK EGF block
NC(=S)Nc1ccc(C(F)(F)F)cc1Cl	10.9%[57.5 µM]
O=C1C(NS(=O)(=O)c2ccc(Cl)cc2)=C(N2CCCCC2)C(=O)c2ccccc21	14.1µM*
COc1ccc(CCNc2ncnc3sccc23)cc1OC	-1.8%
COc1cc(C(=O)NC(CCSC)C(=O)OCc2cc([N+](=O)[O-])cc3c2OCOC3)cc(OC)c1OC (centres undefined)	12.8%
C=CCN1C(=O)S/C(=C/c2ccc(Sc3nc4ccccc4[nH]3)o2)C1=O	25.1µM*
C[C@@H]1Oc2ccccc2C=C1/C=C/C(=O)O	1.3%
CCCn1c(C)cc(C(=O)CSc2nc3ccccc3c(=O)n2Cc2ccco2)c1C	10.1%
CC1CC1C(=O)OCC(=O)Nc1ccc(N=Nc2ccccc2)cc1 (centres undefined)	20µM*
C/C(=N\NC(=O)c1ccccc1)c1nc2ccccc2n1C	6.1%
Cc1cc(=S)c2cccc(C)c2[nH]1	11.4%
COc1ccc(C(C(=O)Nc2ccc(C(C)C)cc2)N(Cc2ccco2)C(=O)CC2NC(=O)NC2=O)cc1 (centres undefined)	-8.4%
COc1cc(/C=C(\NC(C)=O)C(=O)O)cc(OC)c1OC	-10.8%[57.5 µM]
COc1ccc(NC(=O)CC2C(=O)N(c3ccccc3)C(=O)N2Cc2ccco2)cc1 (centres undefined)	-9.8%
CCc1ccc(NC(=O)NCC2CCN(c3ccc(OC)cc3)C2)cc1 (centres undefined)	-17.4%[57.5 µM]
COC(=O)Nc1nnc(CC(=O)Nc2ccccc2C)s1	6.6%
C=C(C)CN(CC)C(=O)CC1C(=O)NCCN1C (centres undefined)	2.3%
COc1ccc(N=C/C=C2\C=C(c3ccccc3)OC(C)(C)O2)cc1	1.9%
COc1c(-c2coc3cc4c(cc3c2=O)CC(OC(C)=O)C(C)(C)O4)ccc2c1C=CC(C)(C)O2 (centres undefined)	46.9%
CC1=NN(c2ccc(Cl)cc2)C(=O)/C1=C\c1cccn1-c1ccc(S(N)(=O)=O)cc1	25.1µM*
Cc1ccccc1OCC(O)Cn1c(=N)n(Cc2ccccc2)c2ccccc21 (centres undefined)	31.6µM*
O=C(Oc1ccc(NC2=C(Cl)C(=O)c3ccccc3C2=O)cc1)c1ccc([N+](=O)[O-])cc1	-1.5%
COC(=O)N1CCC[C@@]2(CCN(c3ncccn3)C2)C1	-3.9%
CN(CCC#N)C(=O)CC(Cc1ccccc1)C1CCOC(C)(C)C1 (centres undefined)	1.9%[57.5 µM]
NNC(=S)NC1CC2CC1C1C=CCC21 (centres undefined)	16.9%[57.5 µM]
COc1ccccc1Oc1ccc(S(=O)(=O)N2CCOCC2)cc1S(=O)(=O)N1CCOCC1	7.6%
COc1ccc2nc3cccc(OC)c3nc2c1	7.0%
FC(F)(F)c1ccccc1-n1ccnc1	3.9%
CCOC(=O)C1=C(O)C(=O)N(c2ccc(S(N)(=O)=O)cc2)C1c1ccc([N+](=O)[O-])cc1 (centres undefined)	7.1%[57.5 µM]
COC/C=C/C1=CC2=CC(=O)C(C)(OC(=O)c3cnc4ccccc4n3)C(=O)C2=CN1Cc1ccccc1 (centres undefined)	-3.1%[57.5 µM]
